# Measurements as given in PMC7862700, “An all-to-all approach to the identification of sequence-specific readers for epigenetic DNA modifications on cytosine”.
# Columns and labels:
# Assay in all cases: DAPPL (digital affinity profiling via proximity ligation, sequencing); 10 mM Tris-HCl pH 7.5, 50 mM NaCl, 1 mM DTT, 4% glycerol, room temperature, 30 min; GST-TFs on glutathione beads, 16-mer random dsDNA library, 0.1% formaldehyde crosslink after washing; high values mean tight binding
# Details in all cases: protein: recombinant; tags: N-terminal GST; dsDNA, one strand shown
# [1] = biological target: T1, ELK1 (Homo sapiens, UniProt P19419 1-428)
# T1 sequence: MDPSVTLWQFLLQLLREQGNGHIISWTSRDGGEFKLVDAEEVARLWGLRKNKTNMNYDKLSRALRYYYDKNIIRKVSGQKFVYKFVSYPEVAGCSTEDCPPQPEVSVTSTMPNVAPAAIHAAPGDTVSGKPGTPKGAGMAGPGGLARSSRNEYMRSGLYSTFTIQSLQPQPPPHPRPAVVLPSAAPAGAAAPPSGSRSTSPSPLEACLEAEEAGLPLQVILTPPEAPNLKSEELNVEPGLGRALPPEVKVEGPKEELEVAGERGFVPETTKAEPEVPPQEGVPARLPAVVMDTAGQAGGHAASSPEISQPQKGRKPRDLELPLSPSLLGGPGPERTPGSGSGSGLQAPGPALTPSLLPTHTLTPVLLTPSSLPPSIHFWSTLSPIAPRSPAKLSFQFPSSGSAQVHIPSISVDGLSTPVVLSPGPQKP
# In short: (§1)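 Yeast served to express human transcription factors as GST fusions, which were then captured on glutathione beads and labelled with DNA barcodes. Pooled with a tag-only sample, they were incubated with 200 nmole of a 16-mer random double-stranded DNA library for 30 min at room temperature in Tris/NaCl/DTT/glycerol buffer, washed, crosslinked with 0.1% formaldehyde, ligated by proximity, amplified by PCR and sequenced. Dividing each hexamer's read frequency for a factor by its frequency for the tag-only sample gives the binding signal.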
# [2] = biological target: T2, ERG (Homo sapiens, UniProt P11308 1-479)
# T2 sequence: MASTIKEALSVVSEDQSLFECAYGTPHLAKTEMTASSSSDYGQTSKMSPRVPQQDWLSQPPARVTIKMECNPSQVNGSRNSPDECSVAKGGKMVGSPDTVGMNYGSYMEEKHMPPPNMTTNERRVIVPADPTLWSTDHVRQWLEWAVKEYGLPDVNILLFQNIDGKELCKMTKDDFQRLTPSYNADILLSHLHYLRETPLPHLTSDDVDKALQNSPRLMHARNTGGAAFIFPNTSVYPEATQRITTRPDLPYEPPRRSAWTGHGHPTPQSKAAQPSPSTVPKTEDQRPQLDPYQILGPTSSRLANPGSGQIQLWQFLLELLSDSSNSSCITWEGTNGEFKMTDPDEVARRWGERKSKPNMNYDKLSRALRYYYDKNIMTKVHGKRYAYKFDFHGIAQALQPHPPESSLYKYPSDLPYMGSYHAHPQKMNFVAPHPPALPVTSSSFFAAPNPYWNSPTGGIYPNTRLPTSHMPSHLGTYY
# In short: as §1
# [3] = biological target: T3, EHF (Homo sapiens, UniProt Q9NZC4 1-300)
# T3 sequence: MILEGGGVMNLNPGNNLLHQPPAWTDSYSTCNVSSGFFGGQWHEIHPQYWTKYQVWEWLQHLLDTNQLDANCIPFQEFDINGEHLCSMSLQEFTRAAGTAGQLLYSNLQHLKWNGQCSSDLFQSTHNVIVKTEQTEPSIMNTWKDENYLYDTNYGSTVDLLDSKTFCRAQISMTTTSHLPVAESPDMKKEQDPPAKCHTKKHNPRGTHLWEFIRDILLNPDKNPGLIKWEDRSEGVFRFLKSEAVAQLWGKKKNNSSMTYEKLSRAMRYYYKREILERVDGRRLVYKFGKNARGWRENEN
# In short: as §1
# [4] = biological target: SPIB (Homo sapiens, UniProt Q01892 1-262)
# Chain of SPIB (Q01892 whole entry): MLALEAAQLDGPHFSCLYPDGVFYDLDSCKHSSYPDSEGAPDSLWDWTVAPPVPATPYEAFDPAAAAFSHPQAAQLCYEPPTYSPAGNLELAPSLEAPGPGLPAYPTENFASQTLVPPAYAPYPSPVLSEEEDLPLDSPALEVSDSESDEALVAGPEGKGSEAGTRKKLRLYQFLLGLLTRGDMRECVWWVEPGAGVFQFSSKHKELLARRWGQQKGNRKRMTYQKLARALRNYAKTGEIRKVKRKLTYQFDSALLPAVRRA
# In short: as §1
# [5] = biological target: T4, ELK3 (Homo sapiens, UniProt P41970 1-407)
# T4 sequence: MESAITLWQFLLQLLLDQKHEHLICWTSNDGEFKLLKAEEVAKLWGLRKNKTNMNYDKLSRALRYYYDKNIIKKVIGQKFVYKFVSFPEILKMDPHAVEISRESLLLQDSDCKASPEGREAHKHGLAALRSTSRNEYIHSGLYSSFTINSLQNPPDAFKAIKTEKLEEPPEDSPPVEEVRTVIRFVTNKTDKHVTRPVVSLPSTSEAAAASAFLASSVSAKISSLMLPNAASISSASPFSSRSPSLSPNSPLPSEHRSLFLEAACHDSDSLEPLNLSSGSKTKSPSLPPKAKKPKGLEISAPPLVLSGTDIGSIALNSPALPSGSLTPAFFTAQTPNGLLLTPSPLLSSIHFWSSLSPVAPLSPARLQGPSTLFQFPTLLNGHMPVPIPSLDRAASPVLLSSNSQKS
# In short: as §1
# [6] = biological target: T5, SPIC (Homo sapiens, UniProt Q8N5J4 1-248)
# T5 sequence: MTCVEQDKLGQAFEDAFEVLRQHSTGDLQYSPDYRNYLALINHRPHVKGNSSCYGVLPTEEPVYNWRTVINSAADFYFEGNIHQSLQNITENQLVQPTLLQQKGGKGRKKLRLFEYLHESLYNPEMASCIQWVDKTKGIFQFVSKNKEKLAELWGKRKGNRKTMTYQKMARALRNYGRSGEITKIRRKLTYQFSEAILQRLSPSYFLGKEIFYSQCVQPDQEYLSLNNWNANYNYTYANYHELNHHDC
# In short: as §1
# [7] = biological target: ELF4 (Homo sapiens, UniProt Q99607 1-663)
# Chain of ELF4 (Q99607 whole entry): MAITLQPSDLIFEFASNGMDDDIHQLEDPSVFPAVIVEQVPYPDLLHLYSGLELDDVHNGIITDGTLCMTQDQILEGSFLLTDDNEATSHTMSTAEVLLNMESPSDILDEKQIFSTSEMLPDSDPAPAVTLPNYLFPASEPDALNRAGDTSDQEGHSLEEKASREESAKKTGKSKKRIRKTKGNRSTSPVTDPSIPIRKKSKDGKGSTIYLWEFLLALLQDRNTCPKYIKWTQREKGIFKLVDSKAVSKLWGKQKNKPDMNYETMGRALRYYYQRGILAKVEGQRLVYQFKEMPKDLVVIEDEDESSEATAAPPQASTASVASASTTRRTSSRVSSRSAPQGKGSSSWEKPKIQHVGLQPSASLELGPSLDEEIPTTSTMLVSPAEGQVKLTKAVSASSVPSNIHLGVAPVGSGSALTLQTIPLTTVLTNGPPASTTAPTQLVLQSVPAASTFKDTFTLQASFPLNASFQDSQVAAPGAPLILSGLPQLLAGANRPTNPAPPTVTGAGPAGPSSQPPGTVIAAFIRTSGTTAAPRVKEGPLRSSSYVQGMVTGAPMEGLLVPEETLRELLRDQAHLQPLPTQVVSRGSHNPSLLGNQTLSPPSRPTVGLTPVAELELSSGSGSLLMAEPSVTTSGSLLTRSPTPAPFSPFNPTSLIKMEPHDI
# In short: as §1
# [8] = biological target: T6, ELK4 (Homo sapiens, UniProt P28324-2 1-405)
# T6 sequence: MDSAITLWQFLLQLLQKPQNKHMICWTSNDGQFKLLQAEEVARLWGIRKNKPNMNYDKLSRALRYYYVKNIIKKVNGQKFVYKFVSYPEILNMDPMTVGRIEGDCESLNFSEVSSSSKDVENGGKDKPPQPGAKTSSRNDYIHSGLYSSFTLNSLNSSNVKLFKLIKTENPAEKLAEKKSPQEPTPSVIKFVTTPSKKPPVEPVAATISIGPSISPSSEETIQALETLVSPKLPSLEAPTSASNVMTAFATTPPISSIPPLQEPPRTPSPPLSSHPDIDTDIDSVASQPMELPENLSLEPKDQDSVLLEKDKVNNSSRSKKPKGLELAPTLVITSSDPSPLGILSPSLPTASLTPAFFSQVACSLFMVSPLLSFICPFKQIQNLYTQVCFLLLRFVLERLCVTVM
# In short: as §1
# [9] = biological target: ETV1 (Homo sapiens, UniProt P50549 1-477)
# Chain of ETV1 (P50549 whole entry): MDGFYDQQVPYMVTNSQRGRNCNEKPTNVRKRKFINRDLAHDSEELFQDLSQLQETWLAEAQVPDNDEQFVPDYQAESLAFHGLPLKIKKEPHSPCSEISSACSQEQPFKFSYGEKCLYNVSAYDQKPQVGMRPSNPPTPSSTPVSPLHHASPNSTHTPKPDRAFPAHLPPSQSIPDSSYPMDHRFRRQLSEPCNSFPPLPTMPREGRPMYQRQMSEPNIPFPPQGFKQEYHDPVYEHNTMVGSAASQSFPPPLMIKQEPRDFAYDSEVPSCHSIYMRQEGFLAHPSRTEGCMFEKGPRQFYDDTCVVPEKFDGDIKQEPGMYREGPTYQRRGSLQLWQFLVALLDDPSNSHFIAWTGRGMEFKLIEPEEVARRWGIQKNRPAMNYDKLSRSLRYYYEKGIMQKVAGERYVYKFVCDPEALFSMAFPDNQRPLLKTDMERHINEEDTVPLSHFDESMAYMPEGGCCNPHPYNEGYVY
# In short: as §1
# [10] = biological target: T7, ERF (Homo sapiens, UniProt P50548 1-548)
# T7 sequence: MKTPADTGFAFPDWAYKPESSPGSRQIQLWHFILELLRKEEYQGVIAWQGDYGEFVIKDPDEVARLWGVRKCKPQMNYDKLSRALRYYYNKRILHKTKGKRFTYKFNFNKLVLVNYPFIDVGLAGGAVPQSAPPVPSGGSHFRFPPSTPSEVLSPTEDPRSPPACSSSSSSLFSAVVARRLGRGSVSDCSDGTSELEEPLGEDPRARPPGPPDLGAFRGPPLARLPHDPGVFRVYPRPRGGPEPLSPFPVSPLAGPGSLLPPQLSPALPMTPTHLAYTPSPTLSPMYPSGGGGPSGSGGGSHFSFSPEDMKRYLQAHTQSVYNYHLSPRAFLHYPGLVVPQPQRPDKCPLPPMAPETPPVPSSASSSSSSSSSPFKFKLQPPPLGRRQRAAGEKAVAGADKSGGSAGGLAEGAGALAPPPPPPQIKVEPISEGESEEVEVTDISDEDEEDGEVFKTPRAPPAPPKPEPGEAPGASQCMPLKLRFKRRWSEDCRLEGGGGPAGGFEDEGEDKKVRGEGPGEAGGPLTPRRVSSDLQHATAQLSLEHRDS
# In short: as §1
# [11] = biological target: T8, ETV3L (Homo sapiens, UniProt Q6ZN32 1-361)
# T8 sequence: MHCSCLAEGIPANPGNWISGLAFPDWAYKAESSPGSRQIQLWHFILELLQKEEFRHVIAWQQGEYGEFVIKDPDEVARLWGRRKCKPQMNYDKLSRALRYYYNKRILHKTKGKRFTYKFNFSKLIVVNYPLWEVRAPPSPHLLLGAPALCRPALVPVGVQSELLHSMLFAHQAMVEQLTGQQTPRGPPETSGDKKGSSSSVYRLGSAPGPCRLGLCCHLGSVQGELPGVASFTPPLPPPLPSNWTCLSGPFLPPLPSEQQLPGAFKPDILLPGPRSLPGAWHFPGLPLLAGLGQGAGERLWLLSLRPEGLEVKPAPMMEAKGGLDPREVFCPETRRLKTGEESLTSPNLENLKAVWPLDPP
# In short: as §1
# [12] = biological target: T9, ETV7 (Homo sapiens, UniProt Q9Y603 1-341)
# T9 sequence: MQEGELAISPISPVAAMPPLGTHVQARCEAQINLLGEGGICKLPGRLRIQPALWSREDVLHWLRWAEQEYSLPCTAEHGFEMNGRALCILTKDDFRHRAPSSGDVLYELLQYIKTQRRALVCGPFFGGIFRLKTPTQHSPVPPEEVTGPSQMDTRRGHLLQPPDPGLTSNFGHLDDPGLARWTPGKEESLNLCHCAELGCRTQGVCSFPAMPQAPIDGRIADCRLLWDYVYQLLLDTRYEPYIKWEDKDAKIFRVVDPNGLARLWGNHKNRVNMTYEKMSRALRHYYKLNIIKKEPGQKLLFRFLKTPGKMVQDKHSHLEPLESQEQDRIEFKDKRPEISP
# In short: as §1
# [13] = biological target: T10, ETV3 (Homo sapiens, UniProt P41162-2 1-143)
# T10 sequence: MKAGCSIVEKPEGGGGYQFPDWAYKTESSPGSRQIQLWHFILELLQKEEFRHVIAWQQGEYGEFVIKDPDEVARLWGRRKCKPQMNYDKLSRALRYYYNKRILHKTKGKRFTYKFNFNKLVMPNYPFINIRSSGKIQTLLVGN
# In short: as §1
# [14] = biological target: ETV6 (Homo sapiens, UniProt P41212 1-452)
# Chain of ETV6 (P41212 whole entry): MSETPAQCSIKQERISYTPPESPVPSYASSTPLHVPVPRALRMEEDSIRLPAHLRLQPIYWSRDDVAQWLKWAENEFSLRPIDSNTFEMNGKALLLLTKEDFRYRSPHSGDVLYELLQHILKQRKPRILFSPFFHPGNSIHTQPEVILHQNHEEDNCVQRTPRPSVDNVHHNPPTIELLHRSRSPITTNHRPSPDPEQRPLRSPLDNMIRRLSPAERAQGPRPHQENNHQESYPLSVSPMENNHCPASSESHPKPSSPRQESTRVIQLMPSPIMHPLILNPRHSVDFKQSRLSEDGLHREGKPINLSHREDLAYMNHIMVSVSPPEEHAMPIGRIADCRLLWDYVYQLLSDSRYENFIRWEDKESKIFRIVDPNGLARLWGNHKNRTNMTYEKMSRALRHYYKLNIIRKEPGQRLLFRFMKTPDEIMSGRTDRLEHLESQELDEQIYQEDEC
# In short: as §1
sequence,measurement,setting,value
CAATGT,binding signal,[1],"1.06 fold enrichment (6-mer frequency, TF over GST control)"
same,binding signal,[2],"1.02 fold enrichment (6-mer frequency, TF over GST control)"
same,binding signal,[3],"1.05 fold enrichment (6-mer frequency, TF over GST control)"
same,binding signal,[4],"1.04 fold enrichment (6-mer frequency, TF over GST control)"
same,binding signal,[5],"1.01 fold enrichment (6-mer frequency, TF over GST control)"
same,binding signal,[6],"1.13 fold enrichment (6-mer frequency, TF over GST control)"
same,binding signal,[7],"1.06 fold enrichment (6-mer frequency, TF over GST control)"
same,binding signal,[8],"1.1 fold enrichment (6-mer frequency, TF over GST control)"
same,binding signal,[9],"1.07 fold enrichment (6-mer frequency, TF over GST control)"
same,binding signal,[10],"1.05 fold enrichment (6-mer frequency, TF over GST control)"
same,binding signal,[11],"1.03 fold enrichment (6-mer frequency, TF over GST control)"
same,binding signal,[12],"1.09 fold enrichment (6-mer frequency, TF over GST control)"
same,binding signal,[13],"1.03 fold enrichment (6-mer frequency, TF over GST control)"
same,binding signal,[14],"1.05 fold enrichment (6-mer frequency, TF over GST control)"
